# Sampled rows, rich in hits. Any-hit rate of the full collection: about 2.3%.
# CHO-K1 Ca antag = nonselective inhibitor or artifact in parental CHO-K1 cells. ATP-induced calcium, Fluo-8 fluorescence. inhibition, % at 3 µM. 360,000 tested, 0.6% active;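 active = inhibition above a per-plate cutoff, the plate's mean sample inhibition plus 3 SD, cut at about 24% in these data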
# CHRM1 agonist = human M1 muscarinic receptor agonists, primary screen, Fluo-8 calcium fluorescence, CHO-K1 cells, HTS; CHO-K1 hM1, agonist mode; 0% DMSO, 100% acetylcholine EC100; activation, % at 3 µM; 360,000 tested, 0.33% active; AID 588814, 2011;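 active = activation above the run's mean compound activation plus 3 SD, cut at about 16% in these data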;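 also: peak over basal fluorescence ratio within a 140 s kinetic read after compound addition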
# Target sequence (P11229 whole entry, looked up): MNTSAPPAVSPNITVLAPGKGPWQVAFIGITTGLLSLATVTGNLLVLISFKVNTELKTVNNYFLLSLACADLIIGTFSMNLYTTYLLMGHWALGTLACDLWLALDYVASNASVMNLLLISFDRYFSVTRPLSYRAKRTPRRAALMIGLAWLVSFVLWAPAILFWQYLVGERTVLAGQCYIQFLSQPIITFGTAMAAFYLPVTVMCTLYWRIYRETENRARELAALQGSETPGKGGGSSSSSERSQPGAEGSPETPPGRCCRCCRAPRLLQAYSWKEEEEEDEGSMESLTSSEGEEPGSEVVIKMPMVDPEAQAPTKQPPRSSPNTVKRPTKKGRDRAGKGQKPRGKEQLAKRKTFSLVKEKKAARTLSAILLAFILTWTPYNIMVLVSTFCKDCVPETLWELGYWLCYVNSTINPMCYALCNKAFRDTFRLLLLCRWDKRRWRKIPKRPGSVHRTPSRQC
# CHO-K1 Ca PAM = nonselective calcium activators in parental CHO-K1 cells, primary screen, counter-screen for M1 PAM project, cell-based, Fluo-8 calcium fluorescence, full deck, 1536-well. activation, % at 3 µM. AID 602247, 2012. 360,000 tested, 0.02% active. ATP EC20; 0% at ATP EC20, 100% at ATP max;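 active = activation above the run cutoff, the mean activation of all test compounds plus 3 SD, cut at about 40% in these data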;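 also: peak over basal fluorescence ratio in a 140 s read after ATP addition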
# CHO-K1 Ca ag = counter-screen for M1 agonists: effect in parental CHO-K1 cells. AID 602248, 2012. 360,000 tested, 0.48% active. Fluo-8 calcium fluorescence; scaled to maximal ATP response, vehicle zero. activation, % at 3 µM; in the data active = activation above about 15%;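 also: untransfected CHO-K1 host cells lacking M1 receptor as counterscreen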
# M1 antag = human M1 muscarinic receptor antagonists, primary screen, CHO-K1 cells, Fluo-8 calcium fluorescence, 1536-well; Muscarinic acetylcholine receptor M1 (Homo sapiens), P11229; CHO-K1 hM1, ACh EC80 antagonist; inhibition, % at 3 µM; 360,000 tested, 1.3% active;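 active = percent inhibition above its own plate's cutoff, namely the mean of that plate's compound wells plus 3 SD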;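 also: peak over basal fluorescence ratio during 140 s after agonist addition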
# CHRM1 PAM = human M1 muscarinic receptor positive allosteric modulators, primary screen, CHO-K1 cells, Fluo-8 calcium fluorescence, 1536-well; Muscarinic acetylcholine receptor M1 (Homo sapiens), P11229; AID 588819, 2011; 360,000 tested, 0.088% active; CHO-K1 hM1, ACh EC20; 0% = ACh EC20, 100% = maximal ACh; activation, % at 3 µM; in the data active = activation above about 19%, passing the limit was not always enough
# Numbers stand for hits; - = inactive; . = not tested or not shown; ! = not active in a repeat.
SMILES,CHO-K1 Ca antag,CHRM1 agonist,CHO-K1 Ca PAM,CHO-K1 Ca ag,M1 antag,CHRM1 PAM
O=C(Cn1cnc2ccccc21)N/N=C/c1ccccc1,-,-,-,17.5,-,-
CC(=O)N1CCN(c2ccccc2NC(=O)COc2cc(C)ccc2C(C)C)CC1,-,-,-,-,30,-
CCNC(=S)Nc1ccc(Cl)c([N+](=O)[O-])c1,-,-,-,-,35.7,-
O=C(C1CC(c2ccc(F)cc2)=NO1)N1CCCCC1 (centres undefined),-,-,-,-,-,-
O=C(c1cccs1)N1C[C@@H](n2cc(-c3ccc(F)cc3)nn2)[C@H](O)C[C@@H]1c1ccccc1,-,-,-,-,-,-
CC(C)C[C@H](NC(=O)[C@@H]1Cc2ccccc2CN1)C(=O)Nc1ccc(C(C)C)cc1,-,-,-,-,-,-
Cc1cc(C)cc(CN2CCC(Oc3ccc(C(=O)N4CCCC4)cc3)CC2)c1,-,-,-,-,-,-
CCN(CC)CCNC(=O)c1ccc(NC(=O)c2cccc(S(=O)(=O)Nc3ccc(C)cc3)c2)cc1,-,-,-,-,98,-
O=C(NCc1cccnc1)c1cc([N+](=O)[O-])ccc1N1CCOCC1,-,20,-,-,-,-
COC(=O)C[C@@H]1C[C@@H]2c3cc(NS(=O)(=O)c4ccc(F)cc4)ccc3O[C@@H]2[C@@H](CO)O1,-,-,-,-,-,-
COC(=O)c1ccc(NC(=O)C[n+]2ccccc2)cc1,-,-,-,-,-,-
O=C(CN1CCN(S(=O)(=O)c2ccccc2)CC1)Nc1ccccc1C(=O)NC1CC1,-,-,-,-,-,-
O=C(Nc1ccc(N2CCCC2)cc1)c1ccc(Cl)cc1Cl,-,-,-,-,-,-
COC(=O)c1ccc(OCCCCN(C)Cc2ccccc2)cc1,-,-,-,-,31,-
Clc1cccc2c1Sc1ccccc1CC2N1CCNCC1 (centres undefined),-,-,-,-,88,-
CNC(=O)CN(c1ccc2c(c1)OCCO2)S(C)(=O)=O,-,-,-,-,-,-
COc1ccc(C(=O)N2CCC(C(=O)Nc3ccccc3OC)CC2)cc1,-,-,-,-,-,-
Cc1ccc(-n2nnnc2Sc2ccc(S(=O)(=O)NCCN(C)C)cc2[N+](=O)[O-])cc1,-,-,-,-,86.4,-
Cc1ccc(OCCOC(=O)C2CCN(S(=O)(=O)c3ccc(C)c(C)c3)CC2)cc1,-,-,-,-,-,-
CCc1ccc(NC(=O)C(C)OC(=O)Cn2[nH]c(=O)c3ccccc3c2=O)cc1 (centres undefined),-,-,-,-,-,-
CN(C)S(=O)(=O)c1cc(NC(=O)c2ccc(-n3ccnc3)c([N+](=O)[O-])c2)ccc1Cl,-,-,-,-,25.5,-
CCn1ncc(CN2CCC(n3nccc3NC(=O)c3ccccc3Cl)CC2)c1C,-,-,-,-,-,-
CC(C)(CNC(=O)c1cccc(S(=O)(=O)Nc2ccc(SC(F)F)cc2)c1)N1CCOCC1,-,-,-,-,35,-
COc1ccccc1C(CNC(=O)C1COc2ccccc2O1)N1CCCC1 (centres undefined),-,-,-,-,77.2,-
CCN=C1SC(CC(=O)Nc2ccccc2)C(=O)N1CC (centres undefined),-,-,-,-,29!,-
SMILES,CHO-K1 Ca antag,CHRM1 agonist,CHO-K1 Ca PAM,CHO-K1 Ca ag,M1 antag,CHRM1 PAM
Cc1ccc(C)c(Nc2nc3ccccc3n3cnnc23)c1,-,-,-,-,-,-
O=C(CSc1nnc(Cn2nnc3ccccc32)o1)Nc1cccc(Cl)c1,-,-,-,-,-,-
COc1ccc(NC(=O)C2CCN(S(=O)(=O)c3ccc(OC)c(OC)c3)CC2)c(OC)c1,26.4,-,-,-,-,-
O=C(c1ccccc1)N1CCN(C(=O)c2nn3c(C(F)(F)F)cc(-c4ccccc4)nc3c2Br)CC1,-,-,-,-,-,-
O=[N+]([O-])c1ccc(S(=O)(=O)N2CCN(C3CCN(Cc4ccccc4)CC3)CC2)cc1,-,-,-,-,-,-
CCN1CCN(c2nc(-c3ccccc3)c3ccccc3n2)CC1,-,-,-,-,47,-
O=C(CN1C(=O)CC(c2ccco2)Sc2ccccc21)Nc1ccc2c(c1)OCCO2 (centres undefined),-,-,-,-,37.7,-
NC(=O)CSc1nnc(-c2ccncc2)o1,-,-,-,-,-,-
Cc1ccccc1C[n+]1cccc2ccccc21,-,-,-,-,-,-
Cn1cccc1C(=O)NCC(c1ccc(F)cc1)N1CCOCC1 (centres undefined),-,-,-,-,-,26
CN(C)S(=O)(=O)c1cccc(C(=O)NCC(=O)NC2CCN(Cc3ccccc3)CC2)c1,-,-,-,-,33.6,-
CCN1CCN(c2ccc(N3CCN(C(=O)c4ccc(Br)o4)CC3)nn2)CC1,-,-,-,-,35,-
COCc1nnc(NC(=O)c2ccc(OC)cc2OC)s1,-,-,-,-,-,-
CC1CC(=O)Nc2ccccc2N1C(=O)COc1ccccc1C(N)=O (centres undefined),-,-,-,-,-,-
CS(=O)(=O)N1CCN(c2ccccc2NC(=S)NC(=O)c2ccccc2[N+](=O)[O-])CC1,-,-,-,-,29,-
C1=C(c2ccc(-c3ccccc3)cc2)Nc2ncnn2C1c1ccco1 (centres undefined),29.3,120.4,-,38.1,44.6,-
Cc1ccc(C(=O)N2CCC(N3CCC(C(=O)N4CCOCC4)CC3)CC2)cc1,-,-,-,-,-,-
O=C(C1CCCN(S(=O)(=O)c2cccs2)C1)N1CCN(C2CCCCC2)CC1 (centres undefined),-,-,-,-,17,-
COc1ccccc1CNC(=O)C1COc2ccccc2O1 (centres undefined),-,-,-,-,-,-
COc1ccc(Nc2ccc(N3C(=O)CCCC3=O)cc2[N+](=O)[O-])c(OC)c1,-,-,-,-,-,-
CCCn1nnc(NC(=O)/C=C/c2ccc(C(C)C)cc2)n1,60,-,-,-,-,-
CSc1ccc(CN2CCc3c([nH]c4ccccc34)C2)cc1,-,-,-,15.3,-,-
CCn1cc(-c2n[nH]c(=S)n2-c2ccc(C)cc2Br)c(=O)c2ccc(C)nc21,-,-,-,-,-,-
CC(C)[C@H](NC(=O)c1cccc(S(=O)(=O)N2CCOCC2)c1)C(=O)OCC(=O)Nc1cccc(Br)c1,-,19,-,-,-,-
CCCCCCCCC[n+]1cccc2c3ccccc3ccc21,-,-,-,-,95,-

# Screens deposited in PubChem BioAssay by The Scripps Research Institute Molecular Screening Center.
